CBX7 inh = CBX7 inhibition, primary AlphaScreen; O95931; AlphaScreen His6-CBX7 / biotin-H3K27me3 peptide binding; stronger effect = lower value; 1.1% of 66,000 active; normalised signal (fraction of DMSO) (no concentration beside the values); in the data active means normalised signal below about 0.5
Target sequence (O95931 whole entry, looked up): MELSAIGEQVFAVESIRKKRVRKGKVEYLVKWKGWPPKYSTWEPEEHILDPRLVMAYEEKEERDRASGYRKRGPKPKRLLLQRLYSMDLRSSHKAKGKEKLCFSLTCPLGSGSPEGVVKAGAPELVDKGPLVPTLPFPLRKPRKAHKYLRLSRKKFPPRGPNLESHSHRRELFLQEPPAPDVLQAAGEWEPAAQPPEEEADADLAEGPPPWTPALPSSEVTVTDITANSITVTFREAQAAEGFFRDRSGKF
An asterisk follows results filed as active. Shown is part of a subset that was picked to be rich in hits.

SMILES	CBX7 inh
CC(C)CN(CC(C)C)S(=O)(=O)c1ccc(C(=O)Nc2nnc(-c3ccc(Cl)s3)o2)cc1	0.86
Cc1nc2sccn2c1-c1csc(Nc2ccc(Cl)cc2)n1	0.75
Cc1ccc(-n2c(Cc3cccn3C)nnc2SCC(=O)Nc2ccc(C)cc2C)cc1	0.99
COc1ccccc1CN(C)CCc1ccccn1	1
Cc1ccc(-c2cc(-c3ccc(F)cc3)nc3ncnn23)cc1	0.83
Cc1cc(NC2c3ccccc3C(=O)N2Cc2ccccc2)ccc1Br (centres undefined)	0.65
O=C(CSc1nnnn1-c1ccccc1)Nc1ncccn1	0.13*
Fc1ccc(-c2cc(C(F)(F)F)n3ncnc3n2)cc1	0.47*
COc1ccc(CN2C(=O)c3cccnc3C2Nc2cc(Cl)ccc2C)cc1 (centres undefined)	0.91
Cc1cc(C)cc(C(=O)N2CC(=O)Nc3ccc(F)cc3C2c2ccc(F)cc2)c1 (centres undefined)	0.96
CCOc1ccc(CCNC(=O)c2cc3c(s2)CSC3)cc1OCC	1.1
Cc1nc2ncnn2c(C)c1CCC(=O)Nc1cc(F)ccc1F	1.1
Cc1ccc(-c2csc(Nc3ccc(F)cc3)n2)cc1	0.94
CCn1c(COc2cccc3cccnc23)nnc1SCC(=O)OC	0.98
CCCCNC(=O)c1ccc2c(c1)N(Cc1ccccc1)C(=O)CS2	0.96
COc1ccc(C2CC(=O)C3=C(C2)Nc2ccccc2NC3c2ccncc2)cc1OC (centres undefined)	1
CCCOc1c(-c2ccc3ccccc3n2)cnc2ccccc12	1
CCOc1ccc(N2C(=O)c3cccnc3C2Nc2ccc(Br)c(C)c2)cc1 (centres undefined)	0.16*
Cc1ccc(-c2nnc(Nc3cccc(O)c3)c3ccccc23)cc1S(N)(=O)=O	0.93
Cc1nnc(NC(=O)c2ccc(S(=O)(=O)N3CCCCC3)cc2)o1	0.021*
CCc1ccc(-c2nc(C(=O)NCCCOC(C)C)c(C)o2)cc1	0.97
COc1ccc(-n2ccnc2SCC(=O)Nc2ccc(C)c(Cl)c2)cc1	0.47*
COc1ccc(-c2nnc(NC(=O)c3ccc(S(=O)(=O)N(C)Cc4ccccc4)cc3)o2)c(OC)c1	0.0014*
CCCN1C(=O)C(O)(CC(=O)c2ccc(C(C)C)cc2)c2cc(Br)ccc21 (centres undefined)	0.14*
COCCCNC(=O)Cc1ccc(NC2=NC3CS(=O)(=O)CC3S2)cc1 (centres undefined)	0.95
SMILES	CBX7 inh
CC(=O)Nc1c2c(nn1-c1ccc(F)cc1)CS(=O)(=O)C2	0.99
CN(c1ccccc1)S(=O)(=O)c1ccc(C(=O)Nc2nc(-c3ccc(Cl)cc3)cs2)cc1	0.89
Fc1cc(F)c(F)c(OCc2nc(-c3cccs3)no2)c1F	1.2
CC(=O)N1CCC(N(C(=O)Nc2ccc(C)c(C)c2)C2CCCCCC2)CC1	1.1
Cc1ccc(-c2nc(-c3ccc(F)cc3)[nH]c2-c2ccccc2)cc1C	0.96
CCc1nnc(NC(=O)c2ccc(S(=O)(=O)N3CCC(C)CC3)cc2)o1	0.62
Cc1ccc2c(c1)Oc1cc([N+](=O)[O-])cc(Oc3ccc(Cl)cc3)c1C(=O)N2	0.2*
O=C(CCCN1C(=O)c2cccnc2C1=O)NC(c1ccccc1)c1ccccc1	1.1
Cc1ccc(Cc2c(C)nc3c(C(=O)N4CCc5ccccc5C4)cnn3c2C)cc1	0.97
O=C(NCC1CCCO1)c1ccc2c(c1)N(Cc1cccc(F)c1)C(=O)c1ccccc1S2 (centres undefined)	0.98
O=C(CN1CCN(c2ccccc2F)CC1)Nc1nc(-c2ccccc2)cs1	0.88
COc1ccc(Br)cc1CNC(=O)Cc1cn(C)c2ccccc12	0.91
CC1CCCCC1NC(=O)C1c2cccn2CC(=O)N1c1ccc(Cl)cc1 (centres undefined)	0.94
COc1ccc(NC(=O)c2c(NCc3cccnc3)sc3c2CCC(C)C3)c(OC)c1 (centres undefined)	0.46*
Oc1ccc(Nc2nc(-c3ccccn3)cs2)cc1	0.0014*
COc1ccc(-c2nnc(NC(=O)c3ccc(S(=O)(=O)N4CCOCC4)cc3)o2)c(OC)c1	0.58
C=C(C)c1cccc(C(C)(C)NC(=O)NCCc2ccncc2)c1	0.92
Cc1ccccc1Cn1cc(NC(=O)c2cc(-c3ccc(Br)cc3)on2)cn1	1
CCOc1ccc(S(=O)(=O)NCCc2c(C)[nH]c3ccc(F)cc23)cc1	0.92
Cc1cccc(-n2c(Cc3cc(=O)[nH]c(=O)[nH]3)nnc2SCC(=O)Nc2nnc(C)s2)c1	1
CCC(=O)Nc1nc(C)c(-c2csc(Nc3ccc(OC)cc3)n2)s1	0.5*
COc1ccc(Cl)cc1Nc1nc(-c2sc(C)nc2C)cs1	0.99
CCc1ccc2c(c1)C(O)(CC(=O)c1ccc(OC)cc1)C(=O)N2 (centres undefined)	1.1
COc1ccccc1CNC(=O)Cn1cnc2c1c(=O)n(C)c(=O)n2C	0.96
Cc1ccc(Nc2c(-c3cccc(Cl)c3)nc3ccccn23)cc1	1.1
SMILES	CBX7 inh
CC1CCCN(S(=O)(=O)c2ccc(C(=O)Nc3nnc(C4CC4)o3)cc2)C1 (centres undefined)	0.6
O=C1Nc2ccccc2Oc2cc([N+](=O)[O-])cc(Oc3cccc(Cl)c3Cl)c21	0.48*
O=C(c1ccc2nc(N3CCOCC3)sc2c1)N1CCN(Cc2ccccc2)CC1	1.1
O=C(CC1Sc2ccccc2NC1=O)Nc1ccc2c(c1)OCO2 (centres undefined)	0.89
O=C(CCSc1ccccc1)Nc1nc(-c2ccncc2)cs1	0.99
CC(C)Oc1ccc(C(=O)Nc2c3c(nn2-c2ccc(F)cc2)CS(=O)(=O)C3)cc1	1.1
Cc1ccc2c(c1)N(C(C)C(=O)NCc1ccccn1)C(=O)CO2 (centres undefined)	0.25*
Cc1cccc(C)c1-n1nnnc1C(c1ccc(Cl)cc1)N(C)Cc1ccccc1 (centres undefined)	1
Fc1ccc(C2CC(c3ccccc3F)n3ncnc3N2)cc1 (centres undefined)	1
Cc1c(C)n(CC(O)CNc2ccccc2)c2ccccc12 (centres undefined)	0.25*
CCOc1ccc(-c2nnc(Nc3ccc(C(=O)N(C)C)cc3)c3ccccc23)cc1	1
Cc1cccc(OCc2nc(C#N)c(NCCN(C)C)o2)c1	1
O=C(Nc1ccc(F)c(F)c1)C1CCCN(S(=O)(=O)c2cccs2)C1 (centres undefined)	1.1
O=[N+]([O-])c1ccc(-c2nc(-c3ccccc3)c(-c3ccc(F)cc3)[nH]2)cc1	0.66
Cc1ccc(Nc2ncc(C(=O)NC3CCCC(C)C3)c3ccccc23)cc1Cl (centres undefined)	1.2
O=C(NCCC1=CCCCC1)c1ccc2c(c1)NC(=O)c1ccccc1S2	0.89
O=C(O)C1CCN(c2nc3ccccc3n2Cc2ccccc2F)CC1	1.1
COc1ccc(Cl)cc1NC(=O)c1c(NCc2sccc2C)sc2c1CCCC2	0.39*
CCc1cccc(NC(=O)CCc2nc3ccccc3[nH]2)c1	1
COc1cccc(/C=c2/sc3nc4cc(C)c(C)cc4n3c2=O)c1OC	1
CCn1nnnc1-c1ccc(OC)c(S(=O)(=O)Nc2cccc(C(F)(F)F)c2)c1	0.89
COC(=O)c1c[nH]n2c(NC3CCCCC3)c(-c3ccc(F)cc3)nc12	0.55
CCN1CCN(c2oc(COc3ccc(F)cc3)nc2C#N)CC1	0.94
COc1ccc(NC2c3ccccc3C(=O)N2c2ccc(Cl)cc2)cc1OC (centres undefined)	0.54
COc1cccc(-c2nn(C)c3sc(C(=O)Nc4ccccc4F)cc23)c1	0.8
CCOC(=O)c1cnc2ccc(OC)cc2c1Nc1ccc2c(c1)OCCO2	0.47*
COc1ccc(-c2nc(-c3cccc(F)c3)[nH]c2-c2ccc(OC)cc2)cc1	0.58
Cc1nnc2ccc(N3CCN(C(=O)c4cccc(F)c4)CC3)nn12	1
Cc1ccccc1-c1nc(CN2CCCC(C(=O)NC3CCC(C)CC3)C2)c(C)o1 (centres undefined)	0.95
